# Test results taken from PMC7862700, “An all-to-all approach to the identification of sequence-specific readers for epigenetic DNA modifications on cytosine”.
# Tests used:
# Experiment in all cases: DAPPL (digital affinity profiling via proximity ligation, sequencing); 10 mM Tris-HCl pH 7.5, 50 mM NaCl, 1 mM DTT, 4% glycerol, room temperature, 30 min; GST-TFs on glutathione beads, 16-mer random dsDNA library, 0.1% formaldehyde crosslink after washing; high values mean tight binding
# [1] = target: T1, FLI1 (Homo sapiens, UniProt Q01543 1-452); conditions: protein: recombinant; tags: N-terminal GST; dsDNA, one strand shown
# T1 sequence: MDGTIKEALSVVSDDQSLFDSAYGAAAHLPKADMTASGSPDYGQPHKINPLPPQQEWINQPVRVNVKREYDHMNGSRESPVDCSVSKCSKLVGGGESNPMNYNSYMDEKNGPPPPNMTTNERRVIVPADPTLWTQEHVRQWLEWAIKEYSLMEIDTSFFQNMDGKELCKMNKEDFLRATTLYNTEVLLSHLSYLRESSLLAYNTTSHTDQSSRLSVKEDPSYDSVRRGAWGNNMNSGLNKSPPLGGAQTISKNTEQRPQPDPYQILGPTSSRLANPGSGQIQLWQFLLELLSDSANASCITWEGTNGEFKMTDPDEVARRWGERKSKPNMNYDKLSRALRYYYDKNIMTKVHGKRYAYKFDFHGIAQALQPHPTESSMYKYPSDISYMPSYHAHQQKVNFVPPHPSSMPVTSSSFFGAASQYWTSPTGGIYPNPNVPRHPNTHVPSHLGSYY
# How it was run: (§1)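 Beads coated with glutathione captured GST-fused human transcription factors that had been expressed in yeast, and the factors were then given DNA barcodes and pooled with a tag-only sample. The pools were incubated with 200 nmole of a random double-stranded 16-mer DNA library in Tris/NaCl/DTT/glycerol buffer for 30 min at room temperature, washed, crosslinked with 0.1% formaldehyde and proximity-ligated with BsaI/T4 ligase at 37 °C for 1 h. PCR amplification and Illumina NextSeq500 sequencing came last. Binding signal is each hexamer's read frequency for a factor divided by its frequency for the tag-only sample.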
# [2] = target: T2, ELK1 (Homo sapiens, UniProt P19419 1-428); conditions: protein: recombinant; tags: N-terminal GST; dsDNA, one strand shown
# T2 sequence: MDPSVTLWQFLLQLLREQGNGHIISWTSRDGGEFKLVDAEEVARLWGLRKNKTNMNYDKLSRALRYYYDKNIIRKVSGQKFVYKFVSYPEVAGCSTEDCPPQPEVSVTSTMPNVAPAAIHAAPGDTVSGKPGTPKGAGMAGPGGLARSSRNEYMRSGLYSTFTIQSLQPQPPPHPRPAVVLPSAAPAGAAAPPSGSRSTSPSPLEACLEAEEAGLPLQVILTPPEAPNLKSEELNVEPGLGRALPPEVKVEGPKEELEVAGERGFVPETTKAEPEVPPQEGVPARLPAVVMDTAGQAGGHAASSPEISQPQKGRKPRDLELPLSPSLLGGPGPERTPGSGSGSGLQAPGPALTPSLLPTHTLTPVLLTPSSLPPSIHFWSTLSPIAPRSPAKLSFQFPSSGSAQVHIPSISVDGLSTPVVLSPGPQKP
# How it was run: as §1
# [3] = target: T3, GABPA (Homo sapiens, UniProt Q06546 1-454); conditions: protein: recombinant; tags: N-terminal GST; dsDNA, one strand shown
# T3 sequence: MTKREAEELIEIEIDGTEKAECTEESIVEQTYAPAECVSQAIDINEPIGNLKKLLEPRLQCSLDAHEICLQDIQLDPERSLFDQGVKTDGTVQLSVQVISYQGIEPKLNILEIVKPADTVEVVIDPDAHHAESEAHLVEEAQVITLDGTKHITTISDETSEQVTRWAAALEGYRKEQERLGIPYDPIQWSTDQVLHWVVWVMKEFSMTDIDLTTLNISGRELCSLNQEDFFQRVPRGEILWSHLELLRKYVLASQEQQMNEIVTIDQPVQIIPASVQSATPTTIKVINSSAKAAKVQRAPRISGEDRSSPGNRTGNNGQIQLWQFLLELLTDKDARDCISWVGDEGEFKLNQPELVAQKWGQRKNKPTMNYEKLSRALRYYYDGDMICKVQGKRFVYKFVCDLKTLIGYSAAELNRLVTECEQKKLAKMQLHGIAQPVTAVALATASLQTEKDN
# How it was run: as §1
# [4] = target: T4, ERG (Homo sapiens, UniProt P11308 1-479); conditions: protein: recombinant; tags: N-terminal GST; dsDNA, one strand shown
# T4 sequence: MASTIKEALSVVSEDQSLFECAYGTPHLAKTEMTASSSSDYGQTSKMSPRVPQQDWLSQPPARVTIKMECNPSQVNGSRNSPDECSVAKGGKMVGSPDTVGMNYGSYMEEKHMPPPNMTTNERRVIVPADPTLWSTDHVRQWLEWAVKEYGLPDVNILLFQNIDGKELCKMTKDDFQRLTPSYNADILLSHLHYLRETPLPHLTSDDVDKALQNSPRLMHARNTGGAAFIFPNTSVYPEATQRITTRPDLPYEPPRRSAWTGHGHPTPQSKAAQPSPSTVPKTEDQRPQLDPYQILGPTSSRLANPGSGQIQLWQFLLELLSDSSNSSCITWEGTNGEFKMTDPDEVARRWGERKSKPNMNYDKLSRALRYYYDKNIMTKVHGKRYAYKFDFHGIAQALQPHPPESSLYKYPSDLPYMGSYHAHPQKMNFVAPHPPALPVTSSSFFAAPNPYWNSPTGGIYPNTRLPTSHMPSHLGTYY
# How it was run: as §1
# [5] = target: ELF1 (Homo sapiens, UniProt P32519 1-619); conditions: protein: recombinant; tags: N-terminal GST; dsDNA, one strand shown
# How it was run: as §1
# [6] = target: T5, EHF (Homo sapiens, UniProt Q9NZC4 1-300); conditions: protein: recombinant; tags: N-terminal GST; dsDNA, one strand shown
# T5 sequence: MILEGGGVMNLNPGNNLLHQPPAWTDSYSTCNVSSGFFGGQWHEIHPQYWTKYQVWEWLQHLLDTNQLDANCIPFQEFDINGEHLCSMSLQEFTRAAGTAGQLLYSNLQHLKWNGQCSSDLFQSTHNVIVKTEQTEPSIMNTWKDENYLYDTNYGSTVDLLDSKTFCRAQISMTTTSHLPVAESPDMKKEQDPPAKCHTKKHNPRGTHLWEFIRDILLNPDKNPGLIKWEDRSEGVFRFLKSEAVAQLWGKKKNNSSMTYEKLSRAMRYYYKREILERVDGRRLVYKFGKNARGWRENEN
# How it was run: as §1
# [7] = target: SPI1 (Homo sapiens, UniProt P17947 1-270); conditions: protein: recombinant; tags: N-terminal GST; dsDNA, one strand shown
# How it was run: as §1
# [8] = target: SPIB (Homo sapiens, UniProt Q01892 1-262); conditions: protein: recombinant; tags: N-terminal GST; dsDNA, one strand shown
# How it was run: as §1
# [9] = target: T6, ELK3 (Homo sapiens, UniProt P41970 1-407); conditions: protein: recombinant; tags: N-terminal GST; dsDNA, one strand shown
# T6 sequence: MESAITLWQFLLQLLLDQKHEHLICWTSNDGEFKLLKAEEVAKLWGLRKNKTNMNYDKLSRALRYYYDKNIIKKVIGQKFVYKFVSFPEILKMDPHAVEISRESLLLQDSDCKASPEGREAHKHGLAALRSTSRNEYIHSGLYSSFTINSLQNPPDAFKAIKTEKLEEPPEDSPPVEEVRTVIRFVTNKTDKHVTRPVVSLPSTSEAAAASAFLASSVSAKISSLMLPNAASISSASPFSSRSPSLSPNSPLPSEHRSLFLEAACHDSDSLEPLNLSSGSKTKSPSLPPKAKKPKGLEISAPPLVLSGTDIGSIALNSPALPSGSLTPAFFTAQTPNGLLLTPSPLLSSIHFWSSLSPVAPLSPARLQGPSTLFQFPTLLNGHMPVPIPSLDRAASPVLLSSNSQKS
# How it was run: as §1
# [10] = target: T7, FEV (Homo sapiens, UniProt Q99581 1-238); conditions: protein: recombinant; tags: N-terminal GST; dsDNA, one strand shown
# T7 sequence: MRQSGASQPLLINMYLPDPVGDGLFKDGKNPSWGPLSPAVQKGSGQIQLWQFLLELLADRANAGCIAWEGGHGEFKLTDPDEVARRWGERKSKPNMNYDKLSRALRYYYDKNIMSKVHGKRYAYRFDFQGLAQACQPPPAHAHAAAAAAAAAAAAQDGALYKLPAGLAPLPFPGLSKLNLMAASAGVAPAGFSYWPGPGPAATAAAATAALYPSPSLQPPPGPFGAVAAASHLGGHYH
# How it was run: as §1
# [11] = target: ETV5 (Homo sapiens, UniProt P41161 1-510); conditions: protein: recombinant; tags: N-terminal GST; dsDNA, one strand shown
# How it was run: as §1
# [12] = target: HSF1 (Homo sapiens, UniProt Q00613 1-529); conditions: protein: recombinant; tags: N-terminal GST; chain copies: 3; dsDNA, one strand shown
# How it was run: as §1
# [13] = target: T8, SPIC (Homo sapiens, UniProt Q8N5J4 1-248); conditions: protein: recombinant; tags: N-terminal GST; dsDNA, one strand shown
# T8 sequence: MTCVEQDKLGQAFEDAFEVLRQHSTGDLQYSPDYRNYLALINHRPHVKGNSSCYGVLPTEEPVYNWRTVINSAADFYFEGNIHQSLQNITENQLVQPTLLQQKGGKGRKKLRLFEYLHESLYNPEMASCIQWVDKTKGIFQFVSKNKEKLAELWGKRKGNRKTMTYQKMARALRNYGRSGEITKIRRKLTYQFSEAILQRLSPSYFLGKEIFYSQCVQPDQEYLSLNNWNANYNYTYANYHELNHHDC
# How it was run: as §1
# [14] = target: ELF4 (Homo sapiens, UniProt Q99607 1-663); conditions: protein: recombinant; tags: N-terminal GST; dsDNA, one strand shown
# How it was run: as §1
# [15] = target: T9, ELK4 (Homo sapiens, UniProt P28324-2 1-405); conditions: protein: recombinant; tags: N-terminal GST; dsDNA, one strand shown
# T9 sequence: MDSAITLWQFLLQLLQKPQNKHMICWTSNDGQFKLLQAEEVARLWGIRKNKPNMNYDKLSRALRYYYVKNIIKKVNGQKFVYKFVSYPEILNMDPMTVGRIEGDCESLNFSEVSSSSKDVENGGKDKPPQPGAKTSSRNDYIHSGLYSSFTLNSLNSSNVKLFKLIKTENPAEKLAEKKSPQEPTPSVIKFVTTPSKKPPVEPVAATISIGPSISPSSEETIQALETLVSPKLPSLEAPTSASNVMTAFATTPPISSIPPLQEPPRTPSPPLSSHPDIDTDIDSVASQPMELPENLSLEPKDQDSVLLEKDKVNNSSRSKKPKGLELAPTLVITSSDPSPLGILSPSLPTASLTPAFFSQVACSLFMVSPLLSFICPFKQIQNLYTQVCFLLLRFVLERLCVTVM
# How it was run: as §1
# [16] = target: T10, ETV2 (Homo sapiens, UniProt O00321 1-342); conditions: protein: recombinant; tags: N-terminal GST; dsDNA, one strand shown
# T10 sequence: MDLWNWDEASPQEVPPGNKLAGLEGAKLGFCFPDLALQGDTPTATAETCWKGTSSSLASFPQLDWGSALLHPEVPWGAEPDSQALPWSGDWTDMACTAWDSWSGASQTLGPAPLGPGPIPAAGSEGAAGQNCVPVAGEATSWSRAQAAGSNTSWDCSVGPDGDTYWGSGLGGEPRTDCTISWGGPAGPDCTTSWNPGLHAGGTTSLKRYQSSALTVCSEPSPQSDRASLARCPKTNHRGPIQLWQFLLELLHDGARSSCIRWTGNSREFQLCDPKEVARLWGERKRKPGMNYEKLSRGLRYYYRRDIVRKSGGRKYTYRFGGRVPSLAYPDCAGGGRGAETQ
# How it was run: as §1
# [17] = target: T11, ELF3 (Homo sapiens, UniProt P78545 1-371); conditions: protein: recombinant; tags: N-terminal GST; dsDNA, one strand shown
# T11 sequence: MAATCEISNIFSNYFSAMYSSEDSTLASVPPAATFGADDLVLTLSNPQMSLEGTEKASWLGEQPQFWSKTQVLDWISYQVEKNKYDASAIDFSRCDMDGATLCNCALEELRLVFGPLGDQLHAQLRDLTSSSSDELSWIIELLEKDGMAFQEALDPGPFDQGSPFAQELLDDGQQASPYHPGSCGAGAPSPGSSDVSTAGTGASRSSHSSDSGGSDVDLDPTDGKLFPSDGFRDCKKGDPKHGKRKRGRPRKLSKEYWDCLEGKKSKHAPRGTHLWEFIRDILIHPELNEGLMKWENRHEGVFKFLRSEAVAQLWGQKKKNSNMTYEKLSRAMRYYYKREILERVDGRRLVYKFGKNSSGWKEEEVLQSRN
# How it was run: as §1
# [18] = target: CRX (Homo sapiens, UniProt O43186 1-299); conditions: protein: recombinant; tags: N-terminal GST; dsDNA, one strand shown
# How it was run: as §1
# [19] = target: ETV1 (Homo sapiens, UniProt P50549 1-477); conditions: protein: recombinant; tags: N-terminal GST; dsDNA, one strand shown
# How it was run: as §1
# Chain of ETV5 (P41161 whole entry): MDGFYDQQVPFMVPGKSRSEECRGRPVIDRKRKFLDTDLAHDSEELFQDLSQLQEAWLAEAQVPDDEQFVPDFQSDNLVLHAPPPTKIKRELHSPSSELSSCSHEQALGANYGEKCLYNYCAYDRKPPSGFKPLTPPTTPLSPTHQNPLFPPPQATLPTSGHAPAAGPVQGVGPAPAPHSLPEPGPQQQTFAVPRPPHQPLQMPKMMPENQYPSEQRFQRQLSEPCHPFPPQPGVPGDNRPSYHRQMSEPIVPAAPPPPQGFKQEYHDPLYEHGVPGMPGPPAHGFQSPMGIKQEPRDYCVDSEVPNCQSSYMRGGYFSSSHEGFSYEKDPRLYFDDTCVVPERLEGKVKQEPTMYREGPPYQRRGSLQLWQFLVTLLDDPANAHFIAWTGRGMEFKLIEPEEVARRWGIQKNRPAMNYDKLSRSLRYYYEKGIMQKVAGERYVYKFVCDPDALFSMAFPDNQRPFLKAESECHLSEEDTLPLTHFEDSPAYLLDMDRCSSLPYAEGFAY
# Chain of CRX (O43186 whole entry): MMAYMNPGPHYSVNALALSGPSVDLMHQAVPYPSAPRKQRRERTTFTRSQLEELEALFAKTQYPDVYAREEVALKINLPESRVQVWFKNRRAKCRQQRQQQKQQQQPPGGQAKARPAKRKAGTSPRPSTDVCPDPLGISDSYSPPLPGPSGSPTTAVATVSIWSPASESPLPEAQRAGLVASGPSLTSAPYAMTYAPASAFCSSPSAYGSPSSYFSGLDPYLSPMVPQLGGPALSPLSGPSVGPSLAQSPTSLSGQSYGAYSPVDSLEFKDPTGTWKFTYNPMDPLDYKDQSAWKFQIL
# Chain of ELF4 (Q99607 whole entry): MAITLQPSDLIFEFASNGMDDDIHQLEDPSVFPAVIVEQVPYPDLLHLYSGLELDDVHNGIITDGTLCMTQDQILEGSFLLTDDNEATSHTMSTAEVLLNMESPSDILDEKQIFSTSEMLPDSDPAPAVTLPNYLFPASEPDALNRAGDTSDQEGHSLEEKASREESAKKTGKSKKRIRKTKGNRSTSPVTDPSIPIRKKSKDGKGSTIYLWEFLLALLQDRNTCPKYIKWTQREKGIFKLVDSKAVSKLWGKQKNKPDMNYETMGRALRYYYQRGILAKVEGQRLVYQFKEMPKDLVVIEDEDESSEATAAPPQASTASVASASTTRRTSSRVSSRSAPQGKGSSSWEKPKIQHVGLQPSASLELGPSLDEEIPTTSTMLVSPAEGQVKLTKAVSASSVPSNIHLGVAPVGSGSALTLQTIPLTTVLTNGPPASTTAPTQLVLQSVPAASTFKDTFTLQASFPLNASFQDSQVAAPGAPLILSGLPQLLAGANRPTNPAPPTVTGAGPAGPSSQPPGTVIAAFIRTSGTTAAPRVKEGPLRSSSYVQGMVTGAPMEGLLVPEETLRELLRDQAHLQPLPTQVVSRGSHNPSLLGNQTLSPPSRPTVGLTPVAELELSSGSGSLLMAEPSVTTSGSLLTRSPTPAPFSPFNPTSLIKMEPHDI
# Chain of ETV1 (P50549 whole entry): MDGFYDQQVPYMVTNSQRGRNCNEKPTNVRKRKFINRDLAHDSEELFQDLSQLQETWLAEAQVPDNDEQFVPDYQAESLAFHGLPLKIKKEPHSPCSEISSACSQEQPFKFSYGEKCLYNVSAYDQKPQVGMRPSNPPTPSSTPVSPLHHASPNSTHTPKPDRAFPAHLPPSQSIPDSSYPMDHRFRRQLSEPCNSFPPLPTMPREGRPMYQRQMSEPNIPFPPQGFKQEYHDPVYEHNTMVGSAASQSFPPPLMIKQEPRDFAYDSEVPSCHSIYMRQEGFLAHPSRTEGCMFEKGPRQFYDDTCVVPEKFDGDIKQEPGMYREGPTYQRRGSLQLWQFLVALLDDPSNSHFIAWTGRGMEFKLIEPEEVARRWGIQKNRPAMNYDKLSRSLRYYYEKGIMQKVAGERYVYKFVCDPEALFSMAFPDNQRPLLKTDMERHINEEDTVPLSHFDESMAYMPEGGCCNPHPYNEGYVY
# Chain of HSF1 (Q00613 whole entry): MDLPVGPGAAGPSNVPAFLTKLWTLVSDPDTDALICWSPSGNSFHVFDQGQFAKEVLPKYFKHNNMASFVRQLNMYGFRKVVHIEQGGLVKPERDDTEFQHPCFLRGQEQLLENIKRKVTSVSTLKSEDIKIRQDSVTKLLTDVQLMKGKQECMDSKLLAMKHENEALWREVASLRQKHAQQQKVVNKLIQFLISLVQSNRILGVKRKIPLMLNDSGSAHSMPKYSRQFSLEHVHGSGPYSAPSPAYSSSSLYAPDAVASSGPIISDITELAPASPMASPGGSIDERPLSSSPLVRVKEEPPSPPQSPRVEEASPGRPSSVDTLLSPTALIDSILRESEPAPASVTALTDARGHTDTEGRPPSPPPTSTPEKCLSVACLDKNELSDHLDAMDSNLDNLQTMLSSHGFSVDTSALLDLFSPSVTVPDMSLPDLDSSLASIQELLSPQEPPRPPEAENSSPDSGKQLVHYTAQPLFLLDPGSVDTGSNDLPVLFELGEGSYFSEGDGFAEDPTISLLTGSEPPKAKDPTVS
# Chain of SPIB (Q01892 whole entry): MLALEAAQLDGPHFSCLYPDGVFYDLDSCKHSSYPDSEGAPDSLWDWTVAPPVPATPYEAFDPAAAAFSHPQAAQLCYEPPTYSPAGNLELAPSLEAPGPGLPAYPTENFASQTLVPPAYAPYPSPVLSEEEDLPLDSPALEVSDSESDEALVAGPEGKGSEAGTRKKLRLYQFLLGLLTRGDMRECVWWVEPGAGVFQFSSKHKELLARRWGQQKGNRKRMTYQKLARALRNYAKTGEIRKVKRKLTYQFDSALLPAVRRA
# Chain of ELF1 (P32519 whole entry): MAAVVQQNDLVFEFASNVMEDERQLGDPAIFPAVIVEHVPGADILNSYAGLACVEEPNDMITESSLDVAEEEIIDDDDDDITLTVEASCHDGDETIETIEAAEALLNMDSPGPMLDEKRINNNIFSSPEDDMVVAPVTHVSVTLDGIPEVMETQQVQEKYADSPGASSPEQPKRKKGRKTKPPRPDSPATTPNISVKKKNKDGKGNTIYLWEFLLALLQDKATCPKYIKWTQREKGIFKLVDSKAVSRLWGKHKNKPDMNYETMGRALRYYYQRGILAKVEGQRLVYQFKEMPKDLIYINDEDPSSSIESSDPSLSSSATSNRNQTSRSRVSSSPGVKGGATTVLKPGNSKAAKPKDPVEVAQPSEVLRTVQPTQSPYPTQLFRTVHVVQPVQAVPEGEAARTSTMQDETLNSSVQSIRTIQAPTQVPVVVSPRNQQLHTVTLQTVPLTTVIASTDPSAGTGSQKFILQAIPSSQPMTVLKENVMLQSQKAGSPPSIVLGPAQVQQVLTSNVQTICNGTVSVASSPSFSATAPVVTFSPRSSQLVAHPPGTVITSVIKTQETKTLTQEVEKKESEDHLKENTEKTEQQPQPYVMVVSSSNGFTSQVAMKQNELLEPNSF
sequence,measurement,setting,value
CCGCCT,binding signal,[1],"1.68 fold enrichment (6-mer frequency, TF over GST control)"
same,binding signal,[2],"1.55 fold enrichment (6-mer frequency, TF over GST control)"
same,binding signal,[3],"1.55 fold enrichment (6-mer frequency, TF over GST control)"
same,binding signal,[4],"1.55 fold enrichment (6-mer frequency, TF over GST control)"
same,binding signal,[5],"1.66 fold enrichment (6-mer frequency, TF over GST control)"
same,binding signal,[6],"1.67 fold enrichment (6-mer frequency, TF over GST control)"
same,binding signal,[7],"1.5 fold enrichment (6-mer frequency, TF over GST control)"
same,binding signal,[8],"1.63 fold enrichment (6-mer frequency, TF over GST control)"
same,binding signal,[9],"1.82 fold enrichment (6-mer frequency, TF over GST control)"
same,binding signal,[10],"1.43 fold enrichment (6-mer frequency, TF over GST control)"
same,binding signal,[11],"1.6 fold enrichment (6-mer frequency, TF over GST control)"
same,binding signal,[12],"1.08 fold enrichment (6-mer frequency, TF over GST control)"
same,binding signal,[13],"1.61 fold enrichment (6-mer frequency, TF over GST control)"
same,binding signal,[14],"1.52 fold enrichment (6-mer frequency, TF over GST control)"
same,binding signal,[15],"1.45 fold enrichment (6-mer frequency, TF over GST control)"
same,binding signal,[16],"1.46 fold enrichment (6-mer frequency, TF over GST control)"
same,binding signal,[17],"1.35 fold enrichment (6-mer frequency, TF over GST control)"
same,binding signal,[18],"1.25 fold enrichment (6-mer frequency, TF over GST control)"
same,binding signal,[19],"1.47 fold enrichment (6-mer frequency, TF over GST control)"
